Assay outcomes: PubChem, Broad Institute
Rows were chosen to be rich in hits. Some 7.7% of all compounds tested hit in one or more screens of this group.
NOMO-1 viab – STK33 inhibitor candidate reducing NOMO-1 cell viability. NOMO-1 AML viability, CellTiter-Glo luminescence, 72 h. inhibition, % (concentration not given with the values). 37,000 compounds, 7.5% hits. AID 2330; in the data active means inhibition above about 80%
PD-1 reverse act – reversal of PD-1 mediated T-cell inhibition | primary human CD4 T cells, PD-L1 beads, CellTiter-Glo 96 h | activation, % (test concentration not listed) | 29,000 tested, under 10 active | AID 2316; call rule not given here;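 further: 0% = median vehicle wells and 100% = positive control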
Hedgehog inh – Sonic Hedgehog pathway inhibition. Shh-LIGHT2 Gli-luciferase reporter, 30 h. inhibition, % (test concentration not listed). 22,000 compounds, 2.1% hits. AID 2313;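 active means mean inhibition across valid replicates above about 65%, limit read from the data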;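 further: pathway switched on by Shh-conditioned medium diluted 1 in 25 in low serum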
* hit, by the source's call; / = no result given.

SMILES	NOMO-1 viab	PD-1 reverse act	Hedgehog inh
COc1ccc(CCNC(=O)CSc2nc3ccccc3nc2N2CCCC2)cc1OC	35	0	-39
COc1ccc(S(=O)(=O)Nc2ccc3c(c2)CC(=O)N([C@H](C)CO)C[C@@H](C)[C@H](CN(C)Cc2ccc(Oc4ccccc4)cc2)O3)cc1	124*	-1	14
CS(=O)(=O)N(CC(=O)Nc1ccccc1-c1ccccc1)c1ccccc1Cl	-1	1	/
Cc1noc(C)c1S(=O)(=O)Nc1ccc2c(c1)C(=O)N([C@@H](C)CO)C[C@@H](C)[C@@H](CN(C)Cc1ccc(Oc3ccccc3)cc1)O2	102*	-1	29
C=C1C2=C(O[C@H](/C(C)=C/C(C)CC(C)CC)[C@@H](O)[C@@H]2O)C(=O)N1OC (some centres not stated)	107*	0	19
Cc1sc2ncnc(SCC(=O)Nc3ccccc3-c3ccccc3)c2c1C	34	0	/
COc1ccccc1CC(=O)Nc1ccccc1C(=O)NC(C)(C)C	17	1	/
COc1ccc(Cl)cc1NC(=O)CSc1nnc(-c2ccccc2)n1-c1ccc(C)cc1	40	-1	/
CCOC(=O)/C(=N/O)C1=NN=C(N)SC1	-3	2	3
COc1cc(NC(=O)COc2cccc(C)c2C)ccc1NC(=O)c1ccccc1Cl	26	1	/
C[C@H]1CN([C@@H](C)CO)C(=O)Cc2cc(NC(=O)Nc3ccc(C(F)(F)F)cc3)ccc2O[C@@H]1CN(C)C(=O)NC1CCCCC1	12	0	11
CCN(CC)c1ncc2c(NCc3ccccc3)nc(SCc3ccccc3)nc2n1	43	-2	26
O=C(N=S1CCN(C(=O)c2ccc(Cl)cc2)CC1)c1ccc(Cl)cc1	18	-1	4
C=C1C(=O)O[C@H]2C1[C@H](OC(=O)/C(C)=C/CO)C/C(C)=C\CC[C@@]1(C)OC21 (some centres not stated)	122*	-28	26
O=C(COc1ccc2ccccc2c1)Nc1ccccc1C(=O)Nc1ccccc1	21	0	/
C[C@@H]1CN([C@H](C)CO)C(=O)c2cccc(NC(=O)Nc3ccc4c(c3)OCO4)c2O[C@@H]1CN(C)Cc1ccc(Cl)c(Cl)c1	54	-3	11
Cc1ccc(S(=O)(=O)N(C)C[C@@H]2Oc3ccc(NC(=O)NC4CCCCC4)cc3CC(=O)N([C@@H](C)CO)C[C@@H]2C)cc1	116*	0	/
CC(=O)c1cn(CC(=O)Nc2cccc(C(F)(F)F)c2)c2ccccc12	52	-1	/
COc1cc(NC(=O)COc2ccccc2Cl)ccc1NC(=O)c1cc2ccccc2o1	104*	-3	/
O=C(CSc1nnc(-c2ccco2)n1-c1ccccc1)c1ccc2c(c1)OCCO2	19	-1	/
C[C@@H]1CCCCO[C@@H](CN(C)Cc2ccc(Cl)c(Cl)c2)[C@@H](C)CN([C@H](C)CO)C(=O)c2cc(NC(=O)Cc3ccccc3)ccc2O1	102*	-1	/
C[C@@H]1CN([C@@H](C)CO)C(=O)c2cccc(NC(=O)Nc3ccc4c(c3)OCO4)c2O[C@H]1CN(C)CC1CCCCC1	83*	/	-19
Cc1cc(C)n(Cc2ccccc2)c(=O)c1C#N	-12	0	/
Nc1nnc(SC2c3cccc4cccc(c34)C2NS(=O)(=O)c2ccc(Cl)cc2)s1 (configuration not stated)	24	-1	/
COc1cc(COc2ccc3c4c(c(=O)oc3c2)CCC4)cc(OC)c1OC	34	2	-15
SMILES	NOMO-1 viab	PD-1 reverse act	Hedgehog inh
COc1ccc(S(=O)(=O)NCCc2ccc(OC)c(OC)c2)cc1Cl	2	1	/
C[C@H]1CN([C@@H](C)CO)C(=O)c2cccc(NC(=O)CCCCCC(=O)Nc3ccccc3N)c2O[C@@H]1CN(C)S(=O)(=O)c1ccc(Cl)cc1	103*	1	/
CCc1cccc(C(C)C)c1NC(=O)Nc1ccccc1	37	0	-11
O=C(CCc1ccccc1)c1c(O)cc(O)cc1O	-8	1	4
COc1ccc(S(=O)(=O)Nc2ccc3c(c2)CC(=O)N([C@@H](C)CO)C[C@@H](C)[C@@H](CN(C)Cc2ccc(Cl)c(Cl)c2)O3)cc1	107*	/	38
CCCCC[C@H](CC(=O)NO)C(=O)N[C@H](C(=O)N1CCC[C@H]1CO)C(C)C	107*	/	-8
Cc1cccc(NC(=O)CSc2nnc(-c3cccs3)n2-c2ccccc2)c1C	9	-1	/
O=C(COc1ccc(S(=O)(=O)N2CCOCC2)cc1)Nc1ccc2c(c1)OCCO2	12	-1	/
COc1ccc(CN(C)C[C@H]2Oc3ccc(NC(=O)Nc4ccc(OC)cc4)cc3CC(=O)N([C@H](C)CO)C[C@H]2C)cc1	-7	/	-10
Cc1ccc(N(C(C)C(=O)Nc2ccc(Cl)cc2)S(C)(=O)=O)cc1C (configuration not stated)	52	-1	/
Cc1c(NC(=O)CN(c2cccc(Br)c2)S(C)(=O)=O)cccc1[N+](=O)[O-]	2	0	/
